Measurements from PubChem BioAssay.
Values joined by “and” are separate entries in the source; they are usually repeats but may differ in a detail not shown here. Identical values can stand only once. For some assays here: Potency and affinity values are given separately. Active and inactive are the calls of the source. Rule as the data show it, unless noted: active = parasite load remaining mostly below about 12% (no sharp cut-off); inactive = mostly above about 10%.

How the values were obtained:
[1] = polyglutamine-triggered caspase-3 activation inhibitors, cell-based (AID 1583); details: polyglutamine-induced caspase-3 activation, cell assay; stronger effect = higher value;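 tested at 10 µM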
[2] = suppressors of polyQ aggregation in yeast, 75Q-TubU reporter (AID 1593); details: Yeast 75Q polyglutamine aggregation reporter
[3] = rescue of polyQ-huntingtin neuronal dysfunction in worms, whole organism, C. elegans mechanosensory neurons, N-terminal huntingtin (AID 1599); details: touch response, stronger effect = higher value
[4] = inhibitors of mitochondrial cytochrome c release, biochemical, purified mitochondria (AID 1603); details: stronger effect = lower value;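 also: mouse liver mitochondria challenged with calcium chloride; signal normalized to the plate average as 100%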
[5] = inhibitors of polyQ protein aggregation (AID 1604); details: polyglutamine-induced protein aggregation inhibition assay; stronger effect = higher value; tested at 2.5 µM
[6] = enhancers of glutamate uptake in motor neurons, MN-1 cell line (AID 1612); details: MN-1 motor neuron cells, stronger effect = higher value;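 also: tested at 1 µM final; 0% = mean of DMSO vehicle wells on each plate; positive means more glutamate uptake than control and negative means less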
[7] = reducers of polyQ inclusions in PC12 cells, cell-based, NGF-treated PC12, GFPQ80 (AID 1614); details: PC12 NGF-treated GFP-polyQ80 inclusion reduction;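 also: lower means fewer inclusions and 0 means no inclusions at all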
[8] = suppressors of polyglutamine aggregation in yeast, 75Q-TubH (AID 1616); details: S. cerevisiae 75Q-TubH polyglutamine aggregation suppression; stronger effect = higher value
[9] = liver-stage malaria parasite growth inhibition, primary screen, cell-based, HepG2, luciferase luminescence, HepG2 viability (AID 624349);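 also: 100% = mean of DMSO negative control wells on the same plate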; details: P. berghei liver stage in HepG2, luciferase luminescence, concentration not given here; parasite load remaining: stronger effect = lower value; viability: measured here: HepG2 viability without parasites
[10] = target: 6-phosphogluconate dehydrogenase, decarboxylating (Homo sapiens) (UniProt P52209); test: 6PGD enzyme inhibitors, primary screen, biochemical, human, recombinant enzyme, NADPH absorbance (AID 1159550;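 active = at least 20% inhibition of 6-phosphogluconate dehydrogenase activity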); details: recombinant 6PGD, NADPH absorbance 341 nm; at 10 µM; stronger effect = higher value
[11] = differential killing of epithelial or mesenchymal cells, primary screen, imaging, PC-3E GFP, TEM4-18 mCherry, co-culture (AID 1345086;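 active = compounds killing one labelled cell type while sparing the other, by normalised counts and ratio limits, not self-fluorescent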;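 as to all read-outs here: cells exposed to compound for 72 h before imaging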;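 as to red/green cell ratio (normalised): normalised mesenchymal count divided by normalised epithelial count so high means epithelial killing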); details: imaging cell counts, at 1 µM; for red/green cell ratio (normalised): actives lie on both sides, counts scaled to control wells, 1 = unselective
[12] = sensitizers of A549 cells to miR-34 induction, primary screen, imaging, A549 dox-inducible miR-34, nuclei and caspase counts (AID 1347080;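 active = compounds whose cell count with miR-34 switched on is under 0.7 times the count with it off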); details: A549 miR-34 inducible, Hoechst nuclei count, 48 h
[13] = target: NAD(+) hydrolase SARM1 (Homo sapiens) (UniProt Q6SZW1); test: SARM1 TIR NADase inhibitors, cell lysate, NAD-Glo luminescence (AID 1508614;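 active = compound whose remaining NAD level is above about 45 nM, limit read from the data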;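 also: higher remaining NAD means stronger inhibition of SARM1 NADase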); details: SAM-TIR HEK293T lysate NADase, at 1 µM, stronger effect = higher value
[14] = target: Mitogen-activated protein kinase 7 (Homo sapiens) (UniProt Q13164); test: ERK5 transactivation activators in reporter cells, primary screen, cell-based, HTS (AID 1508626;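 active = luciferase signal above three times the same-plate solvent-only control wells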;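 also: luciferase driven by Gal4-ERK5 fusion binding five Gal4 sites before minimal TATA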); details: HeLa Gal4-ERK5 transactivation, 18 h, at 5 µM, stronger effect = higher value
[15] = viability rescue of complex I mutant cybrids, primary screen, cell-based, galactose medium, ATP luminescence (AID 1645843;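 active = z-score of at least 1.8 in each of two replicates, scored against plate mean and spread of sample wells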;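 also: positive z means more ATP and so rescue of galactose-driven cybrid death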); details: complex I mutant cybrid cells, 72 h, stronger effect = higher value
[16] = hESC survival regulators, cell-based (AID 493140; call rule not given here;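 also: cells exposed to compounds for four days before counting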); details: human embryonic stem cell survival screen; stronger effect = higher value
[17] = measured here: epithelial PC-3E GFP cell survival
[18] = measured here: mesenchymal TEM4-18 mCherry cell survival
[19] = stronger effect = lower value, cell number ratio, induced over uninduced
[20] = measured here: relative caspase fold change +Dox/-Dox
[21] = measured here: total cells with miR-34 induction, stronger effect = lower value
[22] = measured here: total cells without miR-34 induction

Mitogen-activated protein kinase 7 (Homo sapiens), sequence (Q13164 whole entry, looked up, the tested form may be a part): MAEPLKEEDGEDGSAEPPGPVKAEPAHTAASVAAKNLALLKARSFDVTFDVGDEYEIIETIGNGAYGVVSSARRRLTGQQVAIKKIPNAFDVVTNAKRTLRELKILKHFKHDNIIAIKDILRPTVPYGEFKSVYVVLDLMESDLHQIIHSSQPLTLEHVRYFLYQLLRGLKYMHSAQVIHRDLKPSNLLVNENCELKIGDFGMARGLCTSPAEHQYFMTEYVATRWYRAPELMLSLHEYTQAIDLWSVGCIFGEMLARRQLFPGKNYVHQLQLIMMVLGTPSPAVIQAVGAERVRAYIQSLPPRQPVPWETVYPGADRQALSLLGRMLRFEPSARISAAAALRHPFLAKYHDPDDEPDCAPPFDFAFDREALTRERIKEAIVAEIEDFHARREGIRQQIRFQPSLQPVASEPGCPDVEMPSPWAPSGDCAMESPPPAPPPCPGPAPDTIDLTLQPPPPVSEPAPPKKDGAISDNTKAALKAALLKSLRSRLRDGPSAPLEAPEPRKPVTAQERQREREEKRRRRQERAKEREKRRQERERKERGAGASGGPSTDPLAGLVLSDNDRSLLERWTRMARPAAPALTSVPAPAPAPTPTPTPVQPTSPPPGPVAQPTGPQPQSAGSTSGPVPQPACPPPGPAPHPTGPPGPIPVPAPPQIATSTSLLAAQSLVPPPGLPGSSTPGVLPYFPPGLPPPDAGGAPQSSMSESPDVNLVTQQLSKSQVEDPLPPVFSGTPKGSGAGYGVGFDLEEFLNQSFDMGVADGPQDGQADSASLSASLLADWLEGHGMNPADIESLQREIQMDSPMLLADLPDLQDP
6-phosphogluconate dehydrogenase, decarboxylating (Homo sapiens), sequence (P52209 whole entry, looked up): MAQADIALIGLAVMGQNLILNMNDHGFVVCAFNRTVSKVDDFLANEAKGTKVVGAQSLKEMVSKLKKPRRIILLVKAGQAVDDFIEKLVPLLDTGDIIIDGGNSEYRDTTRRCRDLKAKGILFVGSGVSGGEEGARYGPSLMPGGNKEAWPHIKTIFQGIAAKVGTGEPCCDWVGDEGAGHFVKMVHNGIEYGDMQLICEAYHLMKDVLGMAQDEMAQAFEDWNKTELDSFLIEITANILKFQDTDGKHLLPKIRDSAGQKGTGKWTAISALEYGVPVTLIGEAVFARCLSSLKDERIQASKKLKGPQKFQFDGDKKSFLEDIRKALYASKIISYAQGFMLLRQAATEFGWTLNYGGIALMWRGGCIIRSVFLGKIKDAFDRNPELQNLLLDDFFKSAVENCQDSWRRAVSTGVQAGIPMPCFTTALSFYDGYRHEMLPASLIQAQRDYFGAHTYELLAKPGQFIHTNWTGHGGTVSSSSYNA
NAD(+) hydrolase SARM1 (Homo sapiens), sequence (Q6SZW1 whole entry, looked up, the tested form may be a part): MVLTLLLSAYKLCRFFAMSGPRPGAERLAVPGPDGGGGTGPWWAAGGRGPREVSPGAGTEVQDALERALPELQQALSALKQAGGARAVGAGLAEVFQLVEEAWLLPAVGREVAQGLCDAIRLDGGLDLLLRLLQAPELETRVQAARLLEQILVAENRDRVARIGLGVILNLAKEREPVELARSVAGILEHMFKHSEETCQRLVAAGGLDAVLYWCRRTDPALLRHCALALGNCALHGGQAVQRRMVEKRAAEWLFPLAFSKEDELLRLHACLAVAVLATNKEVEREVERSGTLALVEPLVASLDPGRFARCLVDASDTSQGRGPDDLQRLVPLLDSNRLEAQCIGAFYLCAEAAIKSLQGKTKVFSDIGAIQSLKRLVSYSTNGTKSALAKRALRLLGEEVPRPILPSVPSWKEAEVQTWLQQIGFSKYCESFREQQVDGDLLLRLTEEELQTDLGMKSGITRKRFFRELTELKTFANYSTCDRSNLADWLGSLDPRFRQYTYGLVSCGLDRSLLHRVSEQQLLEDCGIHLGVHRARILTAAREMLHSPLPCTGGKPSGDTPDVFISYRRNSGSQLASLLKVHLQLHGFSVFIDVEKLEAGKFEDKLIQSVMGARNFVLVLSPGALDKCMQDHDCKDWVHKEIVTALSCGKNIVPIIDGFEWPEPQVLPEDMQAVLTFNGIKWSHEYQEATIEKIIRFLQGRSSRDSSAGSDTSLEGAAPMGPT

In the case of `CCOC(=O)CCC(=O)O[C@H]1[C@H](O[C@@H]2[C@@H](C)[C@H](O[C@H]3C[C@@](C)(OC)[C@@H](O)[C@H](C)O3)[C@@H](C)C(=O)O[C@H](CC)[C@@](C)(O)[C@H](O)[C@@H](C)C(=O)[C@H](C)C[C@@]2(C)O)O[C@H](C)C[C@@H]1N(C)C`, the inhibition [1] is reported as 26.4%, the score [2] is reported as 1.27 and the rescue above control [3] is reported as 16.6. For the same molecule, the cytochrome c release ratio [4] was 1.72, the inhibition of aggregation [5] was 47.5% and the glutamate uptake change [6] was -6.79%. The inclusion score [7] was 2, the aggregation suppression score [8] was 1.2 and the parasite load remaining [9] was 61.8% (inactive). The viability [9] was 170%, the inhibition [10] was -8.96% (inactive) and the red/green cell ratio (normalised) [11] was 1.11 (inactive). For the same molecule, the normalised cell number [11, 17] was 1.38, the normalised cell number [11, 18] was 1.54 and the fold change [12, 19] was 0.87 (inactive). It also gave a fold change [12, 20] of 1.05, a cell count [12, 21] of 11100 and a cell count [12, 22] of 12700. For the same molecule, the remaining NAD [13] was 10 nM (inactive) and the luciferase signal [14] was 208 AU (inactive).

Molecule `CN1C(CC(=O)c2ccccc2)CCCC1CC(O)c1ccccc1` (centres undefined) has an inhibition [1] of 17.8%, a score [2] of 1.4 and a rescue above control [3] of -4.31. The cytochrome c release ratio [4] was 0.5, the inhibition of aggregation [5] was 65.4% and the glutamate uptake change [6] was 3.53%. The inclusion score [7] was 2, the aggregation suppression score [8] was 1.27 and the parasite load remaining [9] was 97.3% (inactive). The viability [9] was 69.7%, the inhibition [10] was -10.3% (inactive) and the red/green cell ratio (normalised) [11] was 1.04 (inactive). For the same molecule, the normalised cell number [11, 17] was 0.88, the normalised cell number [11, 18] was 0.92 and the fold change [12, 19] was 0.965 (inactive). It also gave a fold change [12, 20] of 1.77, a cell count [12, 21] of 10200 and a cell count [12, 22] of 10600. For the same molecule, the remaining NAD [13] was 10 nM (inactive), the luciferase signal [14] was 268 AU (active) and the z-score [15] was 0.16 (inactive).

With `COc1cc2ccc(=O)oc2cc1O` the inhibition [1] was -26.2%, the score [2] was 1.15 and the rescue above control [3] was 11.4. The cytochrome c release ratio [4] was 0.77, the inhibition of aggregation [5] was 0% and the glutamate uptake change [6] was 13.8%. The inclusion score [7] was 2, the aggregation suppression score [8] was 1.62 and the survival [16] was 12.4 (inactive). For the same molecule, the parasite load remaining [9] was 104% (inactive) and 103% (inactive), the viability [9] was 106% and 66.2% and the inhibition [10] was -1.14% (inactive). For the same molecule, the red/green cell ratio (normalised) [11] was 1.11 (inactive), the normalised cell number [11, 17] was 0.86 and the normalised cell number [11, 18] was 0.96. The fold change [12, 19] was 0.946 (inactive), the fold change [12, 20] was 1.18 and the cell count [12, 21] was 8620. For the same molecule, the cell count [12, 22] was 9110 and the luciferase signal [14] was 40 AU (inactive).

In the case of `COc1ccc2c(c1OC)C(=O)O[C@H]2[C@H]1c2c(cc3c(c2OC)OCO3)CCN1C`, the parasite load remaining [9] is reported as 93.3% (inactive) and 73.1% (inactive), the viability [9] is reported as 64.7% and 94.8% and the inhibition [10] is reported as 4.17% (inactive). The red/green cell ratio (normalised) [11] was 1.15 (inactive), the normalised cell number [11, 17] was 1.08 and the normalised cell number [11, 18] was 1.24. For the same molecule, the fold change [12, 19] was 0.877 (inactive), the fold change [12, 20] was 1.33 and the cell count [12, 21] was 8940. It also gave a cell count [12, 22] of 10200.

For `O=C1NS(=O)(=O)c2ccccc21`, the inhibition [1] was 13.8%, the score [2] was 0.92 and the rescue above control [3] was -8.57. The cytochrome c release ratio [4] was 0.95, the inhibition of aggregation [5] was 78.3% and the glutamate uptake change [6] was 6.02%. For the same molecule, the inclusion score [7] was 2, the aggregation suppression score [8] was 1.22 and the parasite load remaining [9] was 95.1% (inactive) and 37.4% (inactive). The viability [9] was 71.8% and 92.3%, the inhibition [10] was 10.4% (inactive) and the red/green cell ratio (normalised) [11] was 1.14 (inactive). For the same molecule, the normalised cell number [11, 17] was 1.03, the normalised cell number [11, 18] was 1.17 and the remaining NAD [13] was 10 nM (inactive). For the same molecule, the luciferase signal [14] was 40 AU (inactive).

For `COc1cc2cc3c4cc(OC)c(OC)cc4cc[n+]3c(C)c2cc1OC`, the survival [16] was 0.333 (inactive), the parasite load remaining [9] was 91.2% (inactive) and 45.3% (inactive) and 68.5% (inactive) and the viability [9] was 98.6% and 66.5% and 73.3%. For the same molecule, the inhibition [10] was 13.7% (inactive), the red/green cell ratio (normalised) [11] was 0.8 (inactive) and the normalised cell number [11, 17] was 1. For the same molecule, the normalised cell number [11, 18] was 0.8, the fold change [12, 19] was 0.879 (inactive) and the fold change [12, 20] was 1.23. For the same molecule, the cell count [12, 21] was 8980, the cell count [12, 22] was 10200 and the luciferase signal [14] was 72 AU (inactive).

In the case of `CC(=O)Oc1cccc(C(=O)O)c1OC(C)=O`, the inhibition [10] is reported as 0.748% (inactive), the red/green cell ratio (normalised) [11] is reported as 0.81 (inactive) and the normalised cell number [11, 17] is reported as 1.05. The normalised cell number [11, 18] was 0.86 and the remaining NAD [13] was 10 nM (inactive).

In the case of `COc1ccc2cc([C@H](C)CO)ccc2c1`, the parasite load remaining [9] is reported as 184% (inactive) and 65% (inactive), the viability [9] is reported as 85.1% and 144% and the inhibition [10] is reported as 2.43% (inactive). For the same molecule, the red/green cell ratio (normalised) [11] was 1.04 (inactive), the normalised cell number [11, 17] was 1.15 and the normalised cell number [11, 18] was 1.2. The fold change [12, 19] was 0.861 (inactive), the fold change [12, 20] was 3.55 and the cell count [12, 21] was 11000. The cell count [12, 22] was 12800, the remaining NAD [13] was 10 nM (inactive) and the luciferase signal [14] was 32 AU (inactive).

`C[n+]1c2cc(N)ccc2cc2ccc(N)cc21` gave a score [2] of 0.44, a rescue above control [3] of 0 and a cytochrome c release ratio [4] of 0.97. The inhibition of aggregation [5] was 91.3%, the glutamate uptake change [6] was 14.1% and the aggregation suppression score [8] was 0.101. The parasite load remaining [9] was 25.5% (inactive) and -0.145% (inactive), the viability [9] was 41.9% and 34.3% and the inhibition [10] was -0.987% (inactive). For the same molecule, the red/green cell ratio (normalised) [11] was 0.5 (active), the normalised cell number [11, 17] was 0.8 and the normalised cell number [11, 18] was 0.4. The fold change [12, 19] was 1.05 (inactive), the fold change [12, 20] was 0.642 and the cell count [12, 21] was 1590. The cell count [12, 22] was 1510, the remaining NAD [13] was 10 nM (inactive) and the luciferase signal [14] was 24 AU (inactive).
